Data on 25 compounds can be found in PubChem BioAssay (Tox21).

Results filed as inconclusive are left out. A call without a number means that no potency is given here. Activity calls are given as the source filed them. Calls follow the shape of the dose curve; as a rule, active = well fitted activation curve with a large enough effect in the repeat runs; inconclusive = weak or mixed curves; inactive = flat fitted curve, though single readings scatter.
Potency is read from the fitted curve at half-maximal effect.

In the assay the target is Nuclear receptor subfamily 1 group I member 2 (Homo sapiens) (UniProt O75469). Nature of the assay: Human pregnane X receptor (PXR) activation by small molecules, qHTS assay (AID 1346985). Also: nearly all actives have a fitted effect of over 40% in size. The conditions noted are these: DPX-2 HepG2 CYP3A4-luciferase, 24 h; series mostly up to 38.3 µM. The source says: National Center for Advancing Translational Sciences [NCATS]
NIH Chemical Genomics Center [NCGC]
U.S. Environmental Protection Agency [EPA]
National Institutes of Environmental Health Sciences [NIEHS]
National Toxicology Program [NTP]
The Pregnane X receptor (PXR), a ligand activated nuclear receptor plays a critical role in the regulation of genes involved in drug metabolism and transporters. Activation of PXR may be involved in the unwanted adverse drug-drug interactions. […] Therefore, identification of compounds with the potential for PXR activation can be of importance in improving the efficacy of drugs with less toxicity and avoiding drug-drug interactions.
DPX-2 (Puracyp, Inc.) cell lines, used for screening against human PXR activation has HepG2 cells co-transfected with a PXR response element and a luciferase construct containing CYP3A4 promoter. Increase in luciferase activity can be used to identify the compounds that activate the PXR pathway.
DPX-2 cells were dispensed at 2,000 cells per well in 5uL of assay medium into white, solid-bottom 1536-well plates using a Multidrop Combi dispenser (Thermo Scientific). The assay plates were incubated at 37C for 5hr before transferring 23nL of test compounds dissolved in DMSO and positive control via Pintool station (Wako). The assay plates were incubated at 37C for 24hr. Then 5ul One-Glo assay reagent (Promega) was added to each plate by a Flying Reagent Dispenser (FRD, Aurora Discovery) and following 30 min incubation at room temperature, luciferase activity was quantified on a ViewLux plate reader (Perkin Elmer).
In general terms: Quantitative high-throughput screening tests each substance at several concentrations.
Consider `CCCCCCCCCCCCCCCCN`, for which the Potency entry is “inactive”. With `CC(C)(Cc1c[nH]c2ccccc12)NCC(O)COc1ccccc1C#N` (stereo not given), the Potency is 28.2 µM (active).

With `CCCCCCCCCCCCSCCOCCO`, the Potency result is “inactive”. As for `Cc1c(Nc2ncccc2C(=O)O)cccc1C(F)(F)F`, the Potency result was “inactive”.

As to `O=C(OC1C[C@H]2CC[C@@H](C1)[N+]21CCCC1)C(O)(c1ccccc1)c1ccccc1` (stereo not given in full), the Potency entry was “inactive”. As for `CC[C@H](NC(C)C)[C@H](O)c1ccc(O)c2[nH]c(=O)ccc12`, the entry is “inactive”; as for `C/C=C1\[C@H]2C=C(C)C[C@]1(N)c1ccc(=O)[nH]c1C2`, “inactive”.

Regarding `COc1cc(C)c(Cc2cnc(N)nc2N)cc1OC`, the Potency result is “inactive”.

On to `CCN(CCCCOC(=O)c1ccc(OC)c(OC)c1)C(C)Cc1ccc(OC)cc1` (stereo not given), for which the Potency entry was “inactive”.

Turning to `NC(=O)c1cc[n+](CC2=C(C(=O)[O-])N3C(=O)[C@@H](NC(=O)Cc4cccs4)[C@H]3SC2)cc1`, the Potency entry is “inactive”.

For the compound `CCc1ccc(C(=O)C(C)CN2CCCCC2)cc1` (stereo not given), the Potency result was “inactive”. With `Nc1ccc(C(=O)Oc2ccccc2)c(O)c1` the entry was “inactive”; with `CC(C)C[C@H](NC(=O)[C@H](Cc1ccccc1)NC(=O)c1cnccn1)B(O)O`, “inactive”; with `CC1=C(C)C(=O)C(C(CCCCCC(=O)O)c2ccccc2)=C(C)C1=O` (stereo not given), “inactive”. As for `C[C@@H](O)[C@H]1C(=O)N2C(C(=O)O)=C(S[C@@H]3CN[C@H](CNS(N)(=O)=O)C3)[C@H](C)[C@H]12`, the entry is “inactive”. For the compound `CC1=CC(=C(c2ccc(N)cc2)c2ccc(N)cc2)C=CC1=N`, the Potency entry is “inactive”. With `C/C(=C(\CCO)SS/C(CCO)=C(\C)N(C=O)Cc1cnc(C)nc1N)N(C=O)Cc1cnc(C)nc1N` the entry was “inactive”; with `CC(COc1ccccc1)NC(C)C(O)c1ccc(O)cc1` (stereo not given), “inactive”.

For `Cc1cccc(C)c1NC(=O)CN1CCCC1`, the Potency result was “inactive”. Consider `O=C1c2ccccc2C(=O)c2c1ccc(O)c2O`, for which the Potency result was “inactive”.

As for `O=C(NC1CCN(CCc2c[nH]c3ccccc23)CC1)c1ccccc1`, the Potency result is “inactive”. As for `Cc1ccc(S(=O)(=O)NC(=O)NC2CCCC2)cc1`, the Potency entry was “inactive”.

On to `COc1ccc(CN(CCN(C)C)c2ncccn2)cc1`, for which the Potency entry is “inactive”.

Turning to `CC(=O)OCC(=O)[C@@]1(O)CC[C@H]2[C@@H]3CCC4=CC(=O)C=C[C@]4(C)[C@@]3(F)[C@@H](O)C[C@@]21C`, the Potency entry is “inactive”.

Regarding `CCOC(C)OCC`, the Potency result is “inactive”.
